The results in this text go back to PubChem BioAssay (NCI).

Compounds without any hit were thinned out: in the full panel of roughly 83,000, 20% have a hit.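 Interpretation: 100, growth as untreated; towards 0, rising growth inhibition; 0, no net growth; 0 to -100, cell death. Compounds scoring below 10 were considered active.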 Unmarked numbers belong to inactive results. Activity calls are given as the source filed them.

The assay concerns HL-60(TB) leukemia. Nature of the assay: NCI-60 one-dose screen, 48 h (100 = growth as untreated, 0 = no growth, -100 = all killed). The note with it: 10 µM unless noted.
Consider `FC(F)(F)c1ccc(-c2cnc(Cl)nc2NCc2cc(C(F)(F)F)cc(C(F)(F)F)c2)cc1`, for which the growth is 5.98% (active). The value for `O=C(NC(=S)N1CC=CCC1)c1ccccc1` was 125%; that for `N#CSCC1CC(O)(c2ccccc2)C(c2ccccc2)C(c2ccc(Cl)cc2)O1` (stereo not given) was -1.83% (active); that for `Cc1cc2nc3cc(C)c(N)cc3[n+](-c3ccccc3)c2cc1N` was 63.3%. The value for `CN(C)c1nc2c([nH]1)c(=O)n(C)c(=O)n2C` was 108%; that for `COc1c(O)cc2oc3cc(O)c(CC=C(C)C)c(O)c3c(=O)c2c1CC=C(C)C` was 65.9%; that for `CC(=O)Oc1csc(N(C(C)=O)c2cc(C(=O)O)cc(C(=O)O)c2)n1` was 113%. In the case of `Cc1ccc(C2(C)NC(=O)N(CC(=O)Nc3cccc(C)c3)C2=O)cc1` (stereo not given), the growth was 103%. Turning to `Cc1ccc(-n2nc(C(C)(C)C)cc2NC(=O)NCc2cc(F)ccc2Oc2ccc3c(cnn3CCO)c2)cc1`, the growth was -1.84% (active). Next, `O=c1cc(C(F)(F)F)[nH]c(=S)[nH]1`: 94.1%; `C=CCCCCCCCCC(=O)[O][Sn]([CH2]CCC)([CH2]CCC)[CH2]CCC`: -15.1% (active); `O=C1/C(=C/c2ccc(F)cc2)CN(C(=O)CCN2CCC(=NO)CC2)C/C1=C\c1ccc(F)cc1`: -8.33% (active). On to `Oc1ccccc1/C=N/N=C\c1ccccc1Cl`, for which the growth is 30.9%. Consider `CCN1C(=O)N(CC)C2C1NN=c1s/c(=C\c3ccccc3F)c(=O)n12` (stereo not given), for which the growth was -48.1% (active). Next, `C=C1C(=O)O[C@H]2[C@H]1CC/C(Cn1cc(-c3ccc(F)cc3)nn1)=C\CC[C@@]1(C)O[C@@H]21`: -18.8% (active).
